Screening results deposited in PubChem by National Center for Advancing Translational Sciences (NCATS).
Rab9 prom act = qHTS Assay for Rab9 Promoter Activators. AID 485297, 2010. Potency, µM (titrated, usually from 9.22 µM), for the others: at the top dose activation, negative = inhibition, usual class: activators. Huh7 Rab9 promoter-luciferase reporter, luminescence, 24 h. hit rate 2.8% among 320,000; also: % of control where 0% means no effect; nearly all actives have a fitted effect of over 60% in size
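Steps: seed 1500 Huh7 Rab9-luc cells per well, rest 2 h at 37 °C; add compound in DMSO; incubate 24 h; add luciferase reagent, 10 min ambient; read luminescence.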
FLuc counter = qHTS profiling assay for firefly luciferase inhibitor/activator using purifed enzyme and Km concentrations of substrates (counterscreen for miR-21 project) | Luciferin 4-monooxygenase (Photinus pyralis), P08659 | purified FLuc, Km substrates, luminescence inhibition | Potency, µM (highest dose often 57.5 µM), for inactives: at the highest dose activity change, negative = inhibition, most hits filed as inhibitors | hit rate 6.9% among 360,000;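 also: plate controls were vehicle for no effect and reference inhibitor for full effect; nearly all actives have a fitted effect of over 55% in size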
Target sequence (P08659 whole entry, looked up): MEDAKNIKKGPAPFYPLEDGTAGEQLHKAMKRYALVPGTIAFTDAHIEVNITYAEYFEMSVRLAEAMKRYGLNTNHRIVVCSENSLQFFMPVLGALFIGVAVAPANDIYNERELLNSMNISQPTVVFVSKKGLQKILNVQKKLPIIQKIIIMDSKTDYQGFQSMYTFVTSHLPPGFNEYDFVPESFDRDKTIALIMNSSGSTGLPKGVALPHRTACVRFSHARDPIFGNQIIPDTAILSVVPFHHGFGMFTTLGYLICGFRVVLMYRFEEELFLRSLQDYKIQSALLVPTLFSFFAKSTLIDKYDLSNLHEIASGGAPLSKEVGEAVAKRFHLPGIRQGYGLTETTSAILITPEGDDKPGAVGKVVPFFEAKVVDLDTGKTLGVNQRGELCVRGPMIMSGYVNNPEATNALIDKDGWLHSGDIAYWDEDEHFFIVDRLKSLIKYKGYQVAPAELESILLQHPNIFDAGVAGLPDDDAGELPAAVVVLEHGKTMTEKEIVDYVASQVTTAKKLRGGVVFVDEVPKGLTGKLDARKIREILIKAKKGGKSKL
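Purified P. pyralis luciferase (10nM final) with 10uM D-luciferin and 10uM ATP (Km levels) in 50mM Tris acetate pH 7.5, 10mM Mg acetate, 0.01% Tween-20, 0.05% BSA; qHTS 6-point titration, ~60 µM downward; luminescence read.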
NPC1 prom act = qHTS Assay for NPC1 Promoter Activators. AID 485313, 2010. Potency, µM (series often up to 9.22 µM), for inactives: at the top dose activation, hits mostly activators. hit rate 2.4% among 320,000. Huh7 NPC1 promoter luciferase reporter, 24 h; also: % of control where 0% means no effect; nearly all actives have a fitted effect of over 60% in size
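In 1536-well qHTS, Huh7 cells harboring an NPC1 promoter–luciferase construct received compound for 24 h; activation was quantified by luminescence following luciferase reagent addition.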
ELG1 genotoxic = qHTS screen for small molecules that induce genotoxicity in human embryonic kidney (HEK293T) cells expressing luciferase-tagged ELG1; hit rate 1.3% among 330,000; AID 504466, 2011; Potency, µM (top dose mostly 46 µM), inactives show at the top dose activity change, positive = activation, hits mostly activators; HEK293T ELG1-luciferase reporter, luminescence, 16 h; also: % of control where 0% means no effect; nearly all actives have a fitted effect of over 60% in size
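HEK293T cells expressing luciferase-tagged ELG1 were exposed to compound or DMSO vehicle for 16 hr at 37 °C and 5% CO2. Luciferase activity was then measured with ONE-Glo after 30 min at room temperature.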
SMN2 splice up = qHTS Assay for Enhancers of SMN2 Splice Variant Expression | Potency, µM (series often up to 46.1 µM), without a hit: at the highest dose activity change, positive = activation, usual class: activators | HEK293 SMN2-luciferase splicing reporter, luminescence, 30-36 h | hit rate 2.8% among 210,000; also: % of control where 0% means no effect; nearly all actives have a fitted effect of over 55% in size
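qHTS luciferase splicing reporter: luminescence rises when SMN2 exon 7 is included in transfected HEK293 cells. Compound exposure lasted 30-36 h at 37C, with 4.5 mM final sodium butyrate as control, followed by a ONE-Glo read.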
* hit, by the source's call; ? = inconclusive; . = no result shown. A selection: hits, their analogues and other compounds. The true share with any hit is near 7.5%. Calls follow the shape of the dose curve; as a rule, active = well fitted curve in the direction sought with a large enough effect; inconclusive = small, poorly fitted or top-dose-only effect, or another doubt; inactive = no such curve, though single readings can be large; an effect the other way counts as inactive or inconclusive. Potency is read from the fitted curve at half-maximal effect.

SMILES	Rab9 prom act	FLuc counter	NPC1 prom act	ELG1 genotoxic	SMN2 splice up
COc1ccc(/C=C/C(=O)NC(=S)NNC(=O)Cc2cccs2)cc1	24%	-12%	12%	?	13µM*
CCN1CCN(c2cc(C)c3cc(NC(=O)CCC(=O)N4CCN(c5ccccc5OC)CC4)ccc3n2)CC1	5%	15µM*	14%	2%	.
COc1ccc(/C(N)=N/OC(=O)c2cccc([N+](=O)[O-])c2)cc1OC	-1%	?	1%	?	-13%
O=C(COc1ccc(Cl)cc1[N+](=O)[O-])N1CCCCCC1	1%	-6%	0%	-1%	11%
CCN=C1NN=C(c2cc(C)n(CCc3ccccc3)c2C)CS1	-1%	-16%	3%	?	-43%
CC(C)(C)c1ccc(C(=O)Nc2sc3c(c2C#N)CCC(C(C)(C)C)C3)cc1 (configuration not stated)	.	-4%	.	.	-7%
O=C1C(Cl)=C(NC2CCCCC2)C(=O)N1c1ccc(Cl)cc1	18%	4.8µM*	14%	?	?
Cc1noc(NS(=O)(=O)c2ccc(NC(=O)c3ccc(N(C)C)cc3)cc2)c1C	22%	.	1%	5%	.
COc1cccc2c1C(=O)c1ccc3ccccc3c1C2=O	?	1.9µM*	18%	13µM*	16µM*
O=C(Cn1c(SCC(=O)N2CCc3ccccc3C2)nc2ccccc21)NC1CCCC1	5%	5%	3%	-1%	11µM*
N#Cc1c(N)n(-c2ccc(O)cc2)c2nc3ccccc3nc12	2%	-3%	-4%	2%	-9%
Cc1cc(N2CCC(C)CC2)nc2ccc(NC(=O)CCC(=O)N3CCN(c4ccccc4F)CC3)cc12	.	4.8µM*	.	.	-12%
COc1ccc(-n2c(Cc3cccn3C)nnc2SCC(=O)Nc2cccc(Cl)c2)cc1	-2%	1%	-1%	-25%	2%
COc1cccc(C(=O)COc2ccc(NC(=O)c3cccs3)cc2)c1	-1%	8.5µM*	4%	-19%	.
Cc1ccc(C)c(OCc2nc3ccccc3[nH]2)c1	?	15µM*	?	16%	?
Cc1ccc2nc(NC(=O)Cc3cccs3)sc2c1	?	8.5µM*	2.2µM*	?	?
CC1CCC(NC(=O)COC(=O)c2ccco2)CC1 (configuration not stated)	-2%	24µM*	1%	-4%	.
CC(C)(C)c1ccc(S(=O)(=O)CCc2ccccn2)cc1	?	17µM*	?	21µM*	9%
CCOC(=O)c1ccc(Oc2cn[nH]c2-c2ccc(O)cc2O)cc1	-19%	-6%	-15%	7%	.
COc1cc(/C=N/NC(=O)c2ccc(N(C)S(=O)(=O)c3ccccc3)cc2)cc(OC)c1OC	-12%	-2%	0%	-7%	-9%
Cc1ccnc(NC(=O)c2ccc3c(c2)C(=O)N(CC(C)C)C3=O)c1	0%	0%	8%	12%	.
COc1ccc(/C=C/c2nc(-c3ccccc3O)n[nH]2)cc1OC	?	12µM*	?	?	?
O=C(Nc1cccc(C(=O)N2CCN(c3ccccc3F)CC2)c1)c1nsc2ccccc12	.	3µM*	.	.	.
Cc1nn2cc(-c3ncc(C(F)(F)F)cc3Cl)cnc2c1Br	0.32µM*	1.5µM*	0.4µM*	?	.
Cc1c(C(=O)Nc2cccc(F)c2)cnn1-c1ccccc1	1.4µM*	6µM*	1.6µM*	?	.
SMILES	Rab9 prom act	FLuc counter	NPC1 prom act	ELG1 genotoxic	SMN2 splice up
Brc1ccccc1/C=N/Nc1ccccn1	19%	?	1%	?	?
CC(C)c1ccc(C2C(C(=O)c3ccco3)=C(O)C(=O)N2CCN2CCOCC2)cc1 (configuration not stated)	-1%	0%	6%	7%	.
Cc1c(C(=O)O)cnc2cc(-c3ccc(Cl)cc3)nn12	?	9.5µM*	?	?	11µM*
CN(Cc1c(O)ccc2c1oc(=O)c1ccccc12)C1CCCCC1	5%	4%	-2%	-1%	?
Cc1ccc(S(=O)(=O)N(CC(=O)Nc2cccnc2)c2cccc(Br)c2)cc1	-1%	1%	1%	-15%	.
O=C(Nc1ccccc1C(=O)O)c1ccc(Cl)c(S(=O)(=O)N2CCOCC2)c1	26%	6.7µM*	14%	-7%	-10%
Cc1ccc(CNc2ccc(N3CCOCC3)cc2)s1	3.5µM*	0.95µM*	2.5µM*	4.1µM*	18µM*
CCc1ccc(OCC(=O)Nc2ccc3c(c2)c2ccccc2n3CC)c(Br)c1	.	-7%	.	.	-4%
Cc1ccc2nc(-c3ccc4c(c3)NC(=O)CO4)cn2c1	1.1µM*	0.85µM*	1.6µM*	?	.
O=C(Nc1cccs1)Nc1c(F)c(F)cc(F)c1F	-2%	-12%	-3%	-3%	-9%
Cc1onc(-c2ccccc2)c1C(=O)N/N=C(\N)COc1ccc(Cl)cc1	-3%	1%	-3%	-6%	-8%
Cc1ccc(-c2cc(C(=O)NCCCN3CCOCC3)c3ccccc3n2)cc1C	1%	12µM*	5%	-4%	.
N#Cc1ccc(Cl)cc1NC(=O)COC(=O)c1ccc2c(c1)OCCO2	-6%	-11%	1%	1%	-2%
Cc1csc2ncc(C(=O)Nc3ccon3)c(=O)n12	12%	-8%	13%	5%	-4%
Cc1ccsc1C(=O)Nc1ccccc1N1CCOCC1	-6%	19µM*	6%	-2%	6%
COc1cccc(C2CCCN2Cc2nc(-c3sccc3C)oc2C)c1 (configuration not stated)	-13%	4%	2%	-4%	.
Cc1cc(C)cc(NC(=O)Nc2ccc3c(c2)N(C)C(=O)CS3)c1	-2%	?	-2%	-16%	-11%
CCOc1ccc(-c2nc(-c3ccc(OC)c(OC)c3)no2)cc1OCC	-7%	1%	-1%	2%	?
Cc1csc2nc(COC(=O)c3cccc(NC(=O)COc4ccccc4Cl)c3)cc(=O)n12	.	1.2µM*	.	.	.
Cc1ccc(-c2noc(/C=C/c3ccccc3)n2)cc1	?	9.5µM*	?	19%	?
COc1ccc(-c2c(C)c3cc(OC(=O)N4CCOCC4)ccc3oc2=O)cc1OC	.	3%	.	.	.
COc1ccc(NC(=O)c2cc3ccccc3cc2OC)cc1	29%	3.4µM*	?	?	.
CCOc1ccc(NC(=S)NC(=O)c2ccco2)cc1	1.4µM*	11µM*	2µM*	16%	.
COc1cc(CC(=O)NCCc2ccc(OCc3ccccc3)cc2)c([N+](=O)[O-])cc1OC	-1%	-8%	8%	13%	13%
COc1cc(OC)nc(Oc2cc(C=O)ccc2OC)n1	3%	-1%	0%	2%	.
CC(C)CSC1=NSC2=NC(=O)/C(=C\c3ccccc3)C(=N)N12	2.8µM*	17µM*	3.2µM*	?	?
Cc1ccc(OC(=O)c2ccc3c(=O)n4c(nc3c2)CCC4)cc1	-7%	6µM*	-8%	6%	.
COc1ccc(N(C)C(=O)c2ccc3snnc3c2)cc1	4%	-7%	1%	6%	6%
